In one test the test system is BMPR1A. To be noted: concentration: 1 μM, replicates: in singlicate; n = 1.
In a further test the test system is BMPR1B. To be noted: concentration: 1 μM, replicates: in singlicate; n = 1.
Another test has as its system BMPR2. To be noted: concentration: 1 μM, replicates: in singlicate; n = 1.
The subject of a further test is BMX. To be noted: concentration: 1 μM, replicates: in singlicate; n = 1.
For another test, the system named is BRAF. To be noted: concentration: 1 μM, replicates: in singlicate; n = 1.
Another test concerns T1, BRK.
T1 construct: gene PTK6
To be noted: concentration: 1 μM, replicates: in singlicate; n = 1.

Another test deals with BRSK1. To be noted: concentration: 1 μM, replicates: in singlicate; n = 1.
The subject of another test is BRSK2. To be noted: concentration: 1 μM, replicates: in singlicate; n = 1.
Another test has as its system BTK. To be noted: n = 1.
The next test deals with BUB1. To be noted: concentration: 1 μM, replicates: in singlicate; n = 1.
Where [1] appears, read: concentration: 1 μM, replicates: in singlicate.

Read-outs that look alike come from different tables or passages of the source.
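Further: KINOMEscan kinase panel screen.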

In the case of `O=C(Nc1ccccc1)Nc1cccc(Oc2ccc3nccn3n2)c1`, the “%Inh” value turned out to be 0% in the test with BMPR1A; 0% with BMPR1B; 0% with BMPR2; 0% in the test with BMX; 24% in the test on BRAF; 0% in the test with BRK. Also, the “%Inh” value in the test on BRSK1, in the test with BRSK2, in the test on BTK (setting [1]) and in the test with BUB1 was 0% in each case.
Consider `COC(=O)c1c(-c2ccccc2)c2cc(OC)ccc2c(=O)n1Cc1ccccc1`, for which the “%Inh” value in the test with BMPR1A stood at 0%; in the test on BMPR1B, 0%; in the test on BMPR2, 0%; in the test on BMX, 9%; with BRAF, 89%; in the test on BRK, 0%. For the same molecule, the “%Inh” value in the test on BRSK1 worked out at 9%; in the test on BRSK2 it was 6%; with BTK (setting [1]) it was 54%; in the test on BUB1 it was 21%.
Regarding `Cc1c(Cn2ccn3c(=O)cc(N4CCOCC4)nc23)cccc1C(F)(F)F` [GSK2289044], the “%Inh” value in the test with BMPR1A was 0%; in the test with BMPR1B, 0%; in the test with BMPR2 it was 0%; in the test on BMX, 38%; in the test on BRAF, 0%; in the test on BRK, 0%. The “%Inh” value in the test on BRSK1, with BRSK2, in the test with BTK (setting [1]) and in the test with BUB1 was 0% throughout.
Turning to `Cc1cccc(-c2nc(Nc3ccncc3)c3ccccc3n2)n1` [GW855857], the “%Inh” value in the test on BMPR1A turned out to be 0%; in the test with BMPR1B it was 29%; in the test with BMPR2 it was 0%; in the test with BMX, 6%; in the test with BRAF it was 0%; in the test with BRK it was 13%. In addition, the “%Inh” value in the test with BRSK1 is reported as 0%; in the test on BRSK2, 11%; in the test on BTK (setting [1]) it was 0%; in the test on BUB1, 0%.
Turning to `COc1ccc(CNC(=O)NC2CCN(c3ccnc(Nc4cc(OC)c(OC)c(OC)c4)n3)C2)cc1` (stereo not shown) [GSK1379748], the “%Inh” value was 1% in the test with BMPR1A; 0% in the test with BMPR1B; 0% in the test with BMPR2; 21% in the test on BMX; 0% in the test with BRAF; 3% in the test on BRK. Moreover, the “%Inh” value with BRSK1 worked out at 0%; with BRSK2, 0%; in the test with BTK (setting [1]), 32%; in the test on BUB1, 32%.
Consider `COc1ccccc1CNC(=O)c1cc(C(=O)c2ccccc2C)c[nH]1` [GSK364507], for which the “%Inh” value in the test on BMPR1A was found to be 4%; in the test with BMPR1B, 0%; with BMPR2, 7%; in the test with BMX, 8%; in the test with BRAF it was 0%; with BRK it was 12%. Further, the “%Inh” value in the test with BRSK1 is on record as 0%; with BRSK2, 95.2%; in the test on BTK (setting [1]) it was 0%; in the test with BUB1, 33%.
Take `Cl.Oc1ccc(-c2nc(-c3ccccc3)[nH]c2-c2ccncc2)cc1` [SB-428218]: the “%Inh” value in the test on BMPR1A stood at 0%; in the test on BMPR1B, 0%; in the test on BMPR2, 20%; in the test on BMX it was 0%; in the test on BRAF, 60%; with BRK, 26%. The “%Inh” value with BRSK1 was determined as 0%; with BRSK2 it was 0%; in the test with BTK (setting [1]), 21%; in the test on BUB1, 93%.
For `Cc1nnc(-c2ccc3occ(-c4ccc(S(C)=O)cc4)c3c2)[nH]1` (stereo not shown), the “%Inh” value with BMPR1A is given as 11%; with BMPR1B, 37%; in the test on BMPR2, 26%; in the test on BMX, 0%; with BRAF, 2%; with BRK it was 0%. Moreover, the “%Inh” value in the test with BRSK1 was 38%; with BRSK2, 0%; in the test with BTK (setting [1]), 0%; in the test on BUB1, 26%.
Turning to `CCn1c(-c2ccccn2)nc2cnccc21` [SB-736398], the “%Inh” value with BMPR1A is given as 0%; in the test on BMPR1B, 0%; with BMPR2, 21%; with BMX it was 77%; with BRAF it was 11%; in the test on BRK, 14%. Besides, the “%Inh” value in the test with BRSK1 is 100%; in the test on BRSK2, 0%; with BTK (setting [1]), 7%; in the test with BUB1 it was 40%.
As to `CC(=O)Nc1nc2cnc(Nc3cc(NC(=O)c4cccc(CCC#N)c4)ccc3C)nc2s1`, the “%Inh” value in the test with BMPR1A is 0%; in the test on BMPR1B it was 0%; in the test with BMPR2, 16%; with BMX, 7%; in the test on BRAF, 97.7%; in the test with BRK, 0%. Further, the “%Inh” value in the test with BRSK1 is 0%; with BRSK2 it was 11%; in the test on BTK (setting [1]), 32%; with BUB1 it was 14%.
In the case of `Cc1c(O)cccc1Nc1ccnc2ccc(C(F)(F)F)cc12.Cl` [GW466413], the “%Inh” value is on record as 0% in the test on BMPR1A; 44% in the test with BMPR1B; 0% in the test on BMPR2; 0% in the test with BMX; 69% in the test with BRAF; 86% in the test on BRK. In addition, the “%Inh” value is listed as 0% in the test on BRSK1, 0% in the test on BRSK2, 0% in the test on BTK (setting [1]) and 29% in the test on BUB1.
Consider `O=C(O)COc1ncnc2cc(-c3ccc4[nH]ncc4c3)sc12`, for which the “%Inh” value is given as 19% with BMPR1A; 18% with BMPR1B; 63% with BMPR2; 0% with BMX; 19% in the test on BRAF; 100% in the test on BRK. Besides, the “%Inh” value is recorded as 5% with BRSK1, 1% in the test on BRSK2, 0% with BTK (setting [1]) and 25% in the test with BUB1.
For the molecule `COc1ccccc1-c1ccc2c(NC(=O)C3CC3)n[nH]c2n1` [SB-711239], the “%Inh” value in the test on BMPR1A is recorded as 0%; in the test on BMPR1B it was 0%; with BMPR2, 10%; in the test on BMX, 16%; with BRAF, 5%; with BRK, 2%. Also, the “%Inh” value with BRSK1 is on record as 0%; in the test on BRSK2, 2%; in the test on BTK (setting [1]), 32%; with BUB1, 11%.
On to `Nc1nc(-c2nccs2)c(-c2ccnc3ccccc23)s1` [GW693542], for which the “%Inh” value in the test on BMPR1A is given as 14%; with BMPR1B, 10%; in the test on BMPR2, 9%; in the test on BMX, 0%; in the test with BRAF, 0%; in the test on BRK, 3%. Moreover, the “%Inh” value is recorded as 11% with BRSK1, 0% with BRSK2, 0% in the test on BTK (setting [1]) and 47% in the test on BUB1.
Regarding `NC(=O)c1nnc2ccccc2c1N`, the “%Inh” value with BMPR1A is recorded as 7%; with BMPR1B it was 10%; in the test with BMPR2, 36%; in the test with BMX, 90.1%; in the test with BRAF it was 23%; in the test on BRK, 9%. For the same molecule, the “%Inh” value in the test on BRSK1 is 22%; in the test with BRSK2, 0%; with BTK (1 µM) it was 43%; in the test on BUB1, 12%.
Take `CN(C)CCN(C)C(=O)c1cc(-c2ccncc2)c(-c2ccc(Cl)c(O)c2)o1.Cl.Cl` [SB-710397]: the “%Inh” value with BMPR1A is listed as 0%; in the test with BMPR1B, 0%; in the test on BMPR2, 31%; with BMX, 0%; with BRAF, 94.5%; in the test with BRK it was 29%. For the same molecule, the “%Inh” value with BRSK1 amounted to 2%; in the test with BRSK2, 0%; in the test on BTK (setting [1]), 10%; with BUB1, 95.2%.

The values above are taken from paper PMC5540273 (PLoS ONE, 2017).
